Experimental findings from PubChem BioAssay (Tox21) are described below.

Values joined by “and” are separate entries in the source; they are usually repeats but may differ in a detail not shown here. Equal entries are not always repeated. Inconclusive results are not listed. Some structures have more than one record in an assay (separate samples or runs), and their calls can disagree. Active and inactive are the calls of the source. Unless noted, the call rests on the fitted dose curve; in most records, active means well fitted curve in the direction sought with a large enough effect in the repeat runs; inconclusive means weak or mixed curves; inactive means no such curve, though single readings can be large; an effect the other way counts as inactive or inconclusive.

The nature of experiment [1]: qHTS assay to identify small molecule agonists of the hypoxia (HIF-1) signaling pathway - cell viability counter screen (AID 1224844; calls by dose curve; further: nearly all actives have a fitted effect of over 50% in size; further: potency means the concentration at half of the fitted maximal effect). The method in brief: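 CellTiter-Glo luminescence read-out, 30 min RT, taken in the same wells as the beta-lactamase HRE reporter assay; HRE-bla ME-180 cells, 0.5% dialyzed FBS, 17 hr compound treatment at 37C, 5% CO2.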
(In qHTS, concentration-response curves come from the screen itself.)

Experiment [2] can be described thus: qHTS assay to identify small molecule agonists of H2AX (AID 1224845; active means well fitted activation curve with a large enough effect in the signal ratio in the repeat runs, not every such curve was filed as active; the % refers to the signal ratio; further: potency means the concentration at half of the fitted maximal effect). A digest of the protocol: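 Phospho-H2AX Ser139 measured by HTRF (ex 320 nm; em 665 and 620 nm) after 24 hr antibody incubation. Compounds, 15 concentrations, 0.76% DMSO, were applied to CHO-K1 cells for 3hr at 37C before lysis.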
Experiment [3] is described as follows: qHTS assay to identify small molecule agonists of H2AX - cell viability counter screen (AID 1224847; calls by dose curve; further: nearly all actives have a fitted effect of over 30% in size; further: potency means the concentration at half of the fitted maximal effect). The method in brief:
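Quantitative HTS viability measurement: CHO-K1 wild-type cells in serum (10% FBS) medium, short 3 hr drug exposure at 37C with 0.76% DMSO, CellTiter-Glo luminescent detection.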

Experiment [4] in a line: qHTS assay to identify small molecule agonists of the estrogen related receptor (ERR) signaling pathway from Tox21 library (AID 1224849; calls by dose curve; further: nearly all actives have a fitted effect of over 15% in size). To be noted: ERR reporter cell line, ONE-Glo luciferase, 18 h. The method in brief: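 Luminescence readout (ONE-Glo, 30 min RT) after 18 h compound exposure at 37 C of NTP-supplied ERR reporter cells; cells were plated 6 h before compound addition by pin tool.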

Experiment [5] is described as follows: qHTS RealTime-Glo MT Cell Viability Assay in HepG2 cells - 24 hour (AID 1224867). Further: nearly all actives have a fitted effect of over 50% in size. Further: potency means the concentration at half of the fitted maximal effect. A digest of the protocol:
(§1)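 Real-time, nonlytic viability: 600 HepG2 cells/well mixed with NanoLuc enzyme plus prosubstrate; 5 h settle, compound (DMSO) added by pintool; luminescence monitored over 40 h at 37 C.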

The nature of experiment [6]: qHTS RealTime-Glo MT Cell Viability Assay in HEK293 cells - 32 hour (AID 1224868). Further: nearly all actives have a fitted effect of over 50% in size. Further: potency means the concentration at half of the fitted maximal effect. A digest of the protocol: (§2)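 Cells + reagent dispensed (600 cells/well, HEK293) → 5 h at 37 C/5% CO2 → 23 nL compound in DMSO pinned → 40 h at 37 C → luminescence read at 0, 8, 16, 24, 32, 40 h.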
A short description of experiment [7]: A CellTox Green Cytotoxicity Assay to monitor cytotoxicity in HEK293 cells - 0 hour (AID 1224869). Further: nearly all actives have a fitted effect of over 50% in size. The method in brief:
(§3)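 Read-out: fluorescence of a cell-impermeant cyanine dye staining DNA of dead cells, proportional to cytotoxicity. HEK293, 600 cells/well with reagent, compound (23 nL DMSO) added after 5 h; reads at 0, 8, 16, 24, 32, 40 h.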

Experiment [8] can be described thus: qHTS RealTime-Glo MT Cell Viability Assay in HepG2 cells - 40 hour (AID 1224870). Further: nearly all actives have a fitted effect of over 50% in size. Further: potency means the concentration at half of the fitted maximal effect. A digest of the protocol:
(§4)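 Real-time viability: cells seeded at 600 per well together with NanoLuc and cell-permeant prosubstrate, compounds added after 5 h incubation. Luminescence tracked at 0, 8, 16, 24, 32 and 40 h of exposure.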

Experiment [9] is described as follows: A CellTox Green Cytotoxicity Assay to monitor cytotoxicity in HEK293 cells - 40 hour (AID 1224871). Further: nearly all actives have a fitted effect of over 45% in size. Further: potency means the concentration at half of the fitted maximal effect. The method in brief: as §3
The nature of experiment [10]: qHTS RealTime-Glo MT Cell Viability Assay in HepG2 cells - 8 hour (AID 1224873). Further: nearly all actives have a fitted effect of over 55% in size. Further: potency means the concentration at half of the fitted maximal effect. A digest of the protocol: as §4
Experiment [11] is described as follows: qHTS RealTime-Glo MT Cell Viability Assay in HEK293 cells - 40 hour (AID 1224874). Further: nearly all actives have a fitted effect of over 50% in size. Further: potency means the concentration at half of the fitted maximal effect. The conditions noted are these: RealTime-Glo luminescence; max response: stronger effect = lower value. A digest of the protocol:
(§5)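 Luminescence readout at each listed time point; HEK293, 600 cells/well, RealTime-Glo MT reagent added with cells; compounds pinned (23 nL in DMSO) after 5 h at 37 C; continuous culture at 37 C.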

Experiment [12] can be described thus: A CellTox Green Cytotoxicity Assay to monitor cytotoxicity in HEK293 cells - 24 hour (AID 1224875). Further: nearly all actives have a fitted effect of over 45% in size. Further: potency means the concentration at half of the fitted maximal effect. The method in brief:
as §3

Experiment [13] is described as follows: A CellTox Green Cytotoxicity Assay to monitor cytotoxicity in HepG2 cells - 16 hour (AID 1224876). Further: nearly all actives have a fitted effect of over 45% in size. Further: potency means the concentration at half of the fitted maximal effect. A digest of the protocol: (§6)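 HepG2, 600 cells/well premixed w/ CellTox Green; 5 h settle, 37 C/5% CO2; pintool cpd add (DMSO); 37 C, 40 h; fluorescence read at 0, 8, 16, 24, 32, 40 h.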
The nature of experiment [14]: qHTS RealTime-Glo MT Cell Viability Assay in HepG2 cells - 32 hour (AID 1224877). Further: nearly all actives have a fitted effect of over 55% in size. Further: potency means the concentration at half of the fitted maximal effect. A digest of the protocol:
as §1

Experiment [15] can be described thus: A CellTox Green Cytotoxicity Assay to monitor cytotoxicity in HepG2 cells - 24 hour (AID 1224878). Further: nearly all actives have a fitted effect of over 45% in size. Further: potency means the concentration at half of the fitted maximal effect. A digest of the protocol:
as §6

Experiment [16] in a line: A CellTox Green Cytotoxicity Assay to monitor cytotoxicity in HepG2 cells - 40 hour (AID 1224879). Further: nearly all actives have a fitted effect of over 40% in size. Further: potency means the concentration at half of the fitted maximal effect. A digest of the protocol:
as §6

Experiment [17] can be described thus: qHTS RealTime-Glo MT Cell Viability Assay in HEK293 cells - 0 hour (AID 1224880). The method in brief: as §5
A short description of experiment [18]: qHTS assay to identify small molecule antagonists of the estrogen related receptor (ERR) signaling pathway from Tox21 library (AID 1224848). Further: nearly all actives have a fitted effect of over 50% in size. Further: potency means the concentration at half of the fitted maximal effect. A digest of the protocol:
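Luciferase luminescence (ONE-Glo, 30 min room temperature) was the read-out. Cells of the NTP-supplied ERR line, 2,000 per well, were given 6 h at 37 C before compound addition in DMSO and 18 h exposure at 37 C.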

Experiment [19] in a line: qHTS RealTime-Glo MT Cell Viability Assay in HEK293 cells - 16 hour (AID 1224872). Further: nearly all actives have a fitted effect of over 50% in size. Further: potency means the concentration at half of the fitted maximal effect. The method in brief:
as §2

[20] abbreviates: at 92.4 µM (top of the series) unless noted.
On the % scale 0 is the no-effect control and ±100 the full control effect.

With `c1ccc2c(c1)cc1ccc3cccc4ccc2c1c34`, the Potency result in experiment [1], in [2], in [3], in experiment [5], in experiment [6] and in [7] was “inactive” each time. Also, the Potency result in experiment [8], in [9], in [10], in experiment [12], in experiment [13] and in experiment [14] was “inactive” in each case. For the same molecule, the Potency entry in experiment [15] and in experiment [17] was “inactive” in each case. The activity change, positive = activation in experiment [4] (setting [20]) is 61.3% (active). Also, in experiment [11], the max response is -10.6% (inactive). Moreover, the Potency in [16] is 7.05 µM (active).

Turning to `N#Cc1c[nH]cc1-c1cccc2c1OC(F)(F)O2`, the Potency entry in experiment [1], in experiment [2], in [7], in [8], in experiment [9] and in [10] was “inactive” each time. The Potency entry in experiment [13], in [14] and in experiment [17] was “inactive” each time. In addition, the activity change, positive = activation in experiment [4] (setting [20]) was -48.5% (inactive). Also, the Potency in [6] is 6.92 µM (active); in experiment [11] it was 6.16 µM (active); in experiment [16], 13.8 µM (active).

Regarding `CC(=O)[O][Pb]([c]1ccccc1)([c]1ccccc1)[c]1ccccc1`, the Potency in experiment [1] is 1.38 µM (active); in [2] it was 0.8 µM (active); in [3] it was 25.3 µM (active); in experiment [18], 545 nM (active); in experiment [5] it was 1.1 µM (active); in experiment [6], 0.49 µM (active). The Potency in experiment [8] was 0.871 µM (active); in [9], 2.45 µM (active); in [19], 0.49 µM (active); in [10] it was 3.47 µM (active); in experiment [11], 0.389 µM (active); in experiment [12], 3.89 µM (active). In addition, the Potency in experiment [13] is 1.95 µM (active); in experiment [14], 0.977 µM (active); in experiment [15], 1.38 µM (active); in experiment [16] it was 0.977 µM (active). In [4] (setting [20]), the activity change, positive = activation is -77.1% (inactive).

In the case of `O.O.O.O.O.O.O.O=S(=O)([O-])[O-].[Co+2]`, the Potency result in [1], in experiment [2], in experiment [3], in experiment [5], in [6] and in experiment [8] was “inactive” in each case. Also, the Potency result in experiment [9], in [19], in [12], in experiment [13], in experiment [14] and in experiment [16] was “inactive” each time. In addition, in experiment [11], the max response was 0.267% (inactive).

As to `Brc1ccc(Oc2ccc(Br)cc2Br)c(Br)c1`, the Potency entry in experiment [1], in [2], in experiment [18], in [8], in [9] and in experiment [10] was “inactive” in each case. The Potency result in experiment [12], in [13], in [14], in experiment [16] and in experiment [17] was “inactive” in each case. Also, the Potency in experiment [3] is 113 µM (active); in [6], 49 µM (active); in [11] it was 49 µM (active). Further, the activity change, positive = activation in experiment [4] (setting [20]) is 13% (inactive).

Take `CC(Cc1ccc(O)cc1)NCC(O)c1cc(O)cc(O)c1` (stereo not drawn): the Potency result in experiment [1], in experiment [2], in [3], in experiment [5], in [6] and in experiment [7] was “inactive” throughout. Further, the Potency entry in [8], in experiment [9], in experiment [19], in experiment [10], in experiment [12] and in experiment [13] was “inactive” in each case. The Potency result in [15], in experiment [16] and in experiment [17] was “inactive” each time. The max response in [11] is 1.61% (inactive).

As to `C[C@]12C/C(=C/O)C(=O)C[C@@H]1CC[C@@H]1[C@@H]2CC[C@@]2(C)[C@H]1CC[C@]2(C)O`, the Potency is 24.8 µM (active) and 19 µM (active) in experiment [1]; 90.6 µM (active) in experiment [2]; 34.7 µM (active) and 33.5 µM (active) in [18]; 49.4 µM (active) and inactive in experiment [9]. In addition, the Potency result in experiment [3], in experiment [5], in experiment [6], in [8], in experiment [19] and in experiment [10] was “inactive” throughout. Also, the Potency result in [13], in experiment [14], in experiment [15] and in experiment [17] was “inactive” throughout. For the same molecule, the activity change, positive = activation in [4] (at 42.5 µM (top of the series)) is -37.2% (inactive); in [4] (at 92.4 µM (top of the series)) it was -61.4% (inactive). Besides, in experiment [11], the max response was -17.5% (inactive).
